Test results reported in PubChem BioAssay (NCATS).
Inconclusive results are not listed. A number with no mark means an inactive call. Calls come from the whole dose curve; as a rule, active = well fitted cell-killing curve with a large enough effect; inconclusive = small, poorly fitted or top-dose-only effect, or effect the other way; inactive = flat fitted curve, though single readings scatter.

What follows are compounds tested on PA-1 (assay: Primary qHTS to identify gynecologic anti-cancer compounds using libraries of approved drugs and bioactive compounds (AID 1345084; note: nearly all actives have a fitted effect of over 55% in size)). Conditions: Gynecologic cancer cell panel viability, ATPlite luminescence, 48 h; series mostly up to 57.5 µM; activity change, negative = cytotoxicity: at the top concentration.
Summary of the method: (§1)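 Cell viability after 48 h drug treatment, ATPlite luminescence readout; five doses.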
% is set by controls: 0 for no effect and ±100 for the full control effect.

| SMILES | activity change, negative = cytotoxicity |
| --- | --- |
| COc1c(O[C@@H]2O[C@H](CO)[C@@H](O)[C@H](O)[C@H]2O)c(CCC(=O)O)cc2ccoc12 | 8.42% [at 38.5 µM] |
| CCOC(=O)CSc1nc2c(sc3ccccc32)c(=O)n1CCCN1CCCC1 | -3.73% |
| O=C(O)/C=C/c1ccc(O[C@@H]2O[C@H](CO)[C@@H](O)[C@H](O)[C@H]2O)cc1 | 3.78% [at 38.5 µM] |
| COCCN1CCC(C(=O)NO)(S(=O)(=O)c2ccc(Oc3ccc(OC(F)(F)F)cc3)cc2)CC1 | 5.29% |
| CCCCOc1nc(N)c2c(n1)N(Cc1cccc(CN3CCCC3)c1)CC(=O)N2 | -6.11% |
| CC(C)C1(O)C=C2C(=O)CC3C(C)(C(=O)O)CCCC3(C)C2CC1 (stereo not given) | 0.792% [at 38.5 µM] |
| O=C(OC[C@H]1O[C@H](O[C@H]2CO[C@H](CO)[C@@H](O)[C@@H]2O)[C@H](O)[C@@H](O)[C@H]1O)c1ccccc1 | 0.127% [at 25.3 µM] |
| CC1CCCCCCCc2cc(O)cc(O)c2C(=O)O1 (stereo not given) | -13.4% |
| COC(=O)C1=CO[C@@H](O[C@@H]2O[C@H](CO)[C@@H](O)[C@H](O)[C@H]2O)[C@H]2[C@@H]1[C@H](O)[C@H](O)[C@]2(C)O | 3.02% [at 25.3 µM] |
| CC(C)/C=C1/NC(=O)C(C(C)C)n2c1nc1c(O)cccc1c2=O (stereo not given) | -0.055% [at 38.5 µM] |
| CC1C2=CC(=O)OC2(O)CC2C1C(OC(=O)c1ccccc1)C(OC(=O)c1ccccc1)C1(O)C2(C)CCC(O)C1(C)C(=O)O (stereo not given) | -5.22% [at 25.3 µM] |
| O=C1NC(=O)/C(=C/c2cccc(C(F)(F)F)c2)S1 | -3.84% |
| C/C=C/C=C/C=C/C(=O)OC1C=C2C(O)OC(=O)[C@]2(O)[C@@]2(C)CCCC(C)(C)[C@H]12 (stereo not given in full) | 4.09% [at 25.3 µM] |
| COc1cc2c(c(O)c1OC/C=C(\C)CC/C=C(/C)CCC=C(C)C)CN(C(CCC(=O)O)C(=O)O)C2=O (stereo not given) | -14.3% [at 25.3 µM] |
| CCCC(C(=O)O)c1c(C)nc2ccc(Cl)cc2c1-c1ccccc1 (stereo not given) | 8.47% |
| Cn1cc(-c2c[nH]c3ncnc(N4CCOCC4)c23)cn1 | 11.9% |
| CC1=C2C[C@@]3(C)C(CCC[C@@H]3C)C(O)C2(O)OC1=O (stereo not given in full) | 3.9% |
| CCOc1ncc(S(=O)(=O)N2CCN(CC)CC2)cc1-c1nc2c(CC)n(CCOC)nc2c(=O)[nH]1 | 12.9% |
| COc1cc2nc(=NC(=O)c3cccnc3)n3c(c2cc1OC)NCC3 | -7.39% |
| CC1=CC[C@@]2(C)CC[C@@](O)(C(C)C)[C@@H]2[C@@H](O)C1 | 6.57% |
| C/C(=C\CCC(C)(C)O)CCO[C@@H]1O[C@H](CO[C@@H]2O[C@@H](C)[C@H](O)[C@@H](O)[C@H]2O)[C@@H](O)[C@H](O)[C@H]1O | 20.6% [at 25.3 µM] |
| CC1(C)C=Cc2c(ccc3c2N=C2C(C)(C)[C@@H]4C[C@]56CCCN5C(=O)[C@@]4(C[C@]23O)NC6=O)O1 | 9.24% [at 25.3 µM] |
| C=C1CC23CC1CCC2C12OC(=O)C(C)(C(O)C(O)C1O)C2C3C(=O)O (stereo not given) | 28.3% [at 38.5 µM] |
| C=CC(C)(O)CCC1C(C)(O)CCC2C(C)(C)CCCC21C (stereo not given) | 11.6% [at 38.5 µM] |
| CC1=CC(=O)CC(C)(C)[C@@]1(O)/C=C/C(C)O[C@@H]1O[C@H](CO)[C@@H](O)[C@H](O)[C@H]1O (stereo not given in full) | -4.02% [at 25.3 µM] |
| C=C(CCO)C(=O)OCC1OCC(OC(=O)C(=C)CCO[C@@H]2O[C@H](COC(=O)C(=C)CCO[C@@H]3O[C@H](CO)[C@@H](O)[C@H](O)[C@H]3O)[C@@H](O)[C@H](O)[C@H]2O)C(O)C1O (stereo not given in full) | -1.37% [at 25.3 µM] |

What follows are compounds tested on Tov-21-G in the same assay as above. Conditions: Gynecologic cancer cell panel viability, ATPlite luminescence, 48 h; series mostly up to 57.5 µM; activity change, negative = cytotoxicity: at the top concentration.
Summary of the method: as §1

| SMILES | activity change, negative = cytotoxicity |
| --- | --- |
| CC1CCC2(C(=O)O)CCC3(C)C(=CCC4C5(C)C[C@@H](O)[C@@H](O)C(C)(CO)C5CCC43C)C2C1(C)O (stereo not given in full) | 4.22% [at 25.3 µM] |
| C=C1CCC2[C@@](C)(C(=O)O)CCC[C@@]2(C)[C@@H]1CCc1ccoc1 (stereo not given in full) | -4.16% [at 38.5 µM] |
| OCC1OC(Oc2cc(O)cc(/C=C/c3ccc(OC4OC(CO)C(O)C(O)C4O)cc3O)c2)C(O)C(O)C1O (stereo not given) | -9.51% [at 25.3 µM] |
| C/C=C(/C)C(=O)OC1C2OC2C2(CO2)C2C3OC(=O)C(C)C3CCC12C (stereo not given) | -1.45% [at 38.5 µM] |
| COc1cc(/C=C/C(=O)O[C@@H]2O[C@H](CO)[C@@H](O)[C@H](O)[C@H]2O)ccc1O | 10.5% [at 38.5 µM] |
| C[C@]1(O)CC[C@@H]2C(C(=O)O)=CO[C@@H](O[C@@H]3O[C@H](COC(=O)/C=C/c4ccc(O)c(O)c4)[C@@H](O)[C@H](O)[C@H]3O)[C@@H]21 | 4.4% [at 25.3 µM] |
| C=C[C@H]1[C@H](O[C@@H]2O[C@H](CO)[C@@H](O)[C@H](O)[C@H]2O)OC=C2C(=O)N3Cc4c([nH]c5ccccc5c4=O)[C@@H]3C[C@H]21 | 4.87% [at 25.3 µM] |
| COc1cc(O)c2c(c1Cl)CC(C)OC2=O (stereo not given) | 4.47% |
| Cc1ncc(Cl)cc1NCc1ccc(C(=O)NC(CC2CCCC2)C(=O)NC2CC2)s1 (stereo not given) | -2.34% |
| COC(=O)C1=CO[C@@H](O[C@@H]2O[C@H](CO)[C@@H](O)[C@H](O)[C@H]2O)[C@@H]2[C@@H](C)[C@@H](O)C(O)[C@H]12 (stereo not given in full) | 6.66% [at 25.3 µM] |
| Cc1occc1C(=O)n1ccnc1 | 3.13% |
| COc1cccc(CNc2ccc(S(=O)(=O)Nc3nc4ccccc4s3)cc2)c1O | 9.88% |
| CC1(C)CC[C@]2(C(=O)O[C@@H]3O[C@H](CO[C@@H]4O[C@H](CO[C@@H]5O[C@H](CO)[C@H](O)[C@H](O)[C@H]5O)[C@@H](O)[C@H](O)[C@H]4O)[C@@H](O)[C@H](O[C@@H]4O[C@H](CO)[C@@H](O)[C@H](O)[C@H]4O)[C@H]3O)[C@H](O)C[C@]3(C)C(=CCC4[C@@]5(C)CC[C@H](O[C@@H]6OC[C@@H](O)[C@H](O)[C@H]6O)[C@@](C)(C(=O)O)C5CC[C@]43C)[C@@H]2C1 (stereo not given in full) | 9.11% [at 6.55 µM] |
| COc1c(O[C@@H]2O[C@H](CO)[C@@H](O)[C@H](O)[C@H]2O)c(CCC(=O)O)cc2ccoc12 | -3.54% [at 38.5 µM] |
| CCOC(=O)CSc1nc2c(sc3ccccc32)c(=O)n1CCCN1CCCC1 | -5.09% |
| O=C(O)/C=C/c1ccc(O[C@@H]2O[C@H](CO)[C@@H](O)[C@H](O)[C@H]2O)cc1 | -9.13% [at 38.5 µM] |
| COCCN1CCC(C(=O)NO)(S(=O)(=O)c2ccc(Oc3ccc(OC(F)(F)F)cc3)cc2)CC1 | 5.14% |
| CCCCOc1nc(N)c2c(n1)N(Cc1cccc(CN3CCCC3)c1)CC(=O)N2 | 4.51% |
| CC(C)C1(O)C=C2C(=O)CC3C(C)(C(=O)O)CCCC3(C)C2CC1 (stereo not given) | -1.55% [at 38.5 µM] |
| O=C(OC[C@H]1O[C@H](O[C@H]2CO[C@H](CO)[C@@H](O)[C@@H]2O)[C@H](O)[C@@H](O)[C@H]1O)c1ccccc1 | 9.96% [at 25.3 µM] |

| SMILES | activity change, negative = cytotoxicity |
| --- | --- |
| CC1CCCCCCCc2cc(O)cc(O)c2C(=O)O1 (stereo not given) | -0.772% |
| COC(=O)C1=CO[C@@H](O[C@@H]2O[C@H](CO)[C@@H](O)[C@H](O)[C@H]2O)[C@H]2[C@@H]1[C@H](O)[C@H](O)[C@]2(C)O | 0.926% [at 25.3 µM] |
| CC(C)/C=C1/NC(=O)C(C(C)C)n2c1nc1c(O)cccc1c2=O (stereo not given) | -3.02% [at 38.5 µM] |
| CC1C2=CC(=O)OC2(O)CC2C1C(OC(=O)c1ccccc1)C(OC(=O)c1ccccc1)C1(O)C2(C)CCC(O)C1(C)C(=O)O (stereo not given) | 3.59% [at 25.3 µM] |
| O=C1NC(=O)/C(=C/c2cccc(C(F)(F)F)c2)S1 | 1.21% |
| C/C=C/C=C/C=C/C(=O)OC1C=C2C(O)OC(=O)[C@]2(O)[C@@]2(C)CCCC(C)(C)[C@H]12 (stereo not given in full) | -0.158% [at 25.3 µM] |
| COc1cc2c(c(O)c1OC/C=C(\C)CC/C=C(/C)CCC=C(C)C)CN(C(CCC(=O)O)C(=O)O)C2=O (stereo not given) | 0.408% [at 25.3 µM] |
| CCCC(C(=O)O)c1c(C)nc2ccc(Cl)cc2c1-c1ccccc1 (stereo not given) | 0.761% |
| Cn1cc(-c2c[nH]c3ncnc(N4CCOCC4)c23)cn1 | 21.1% |
| CC1=C2C[C@@]3(C)C(CCC[C@@H]3C)C(O)C2(O)OC1=O (stereo not given in full) | -6.93% |
| CCOc1ncc(S(=O)(=O)N2CCN(CC)CC2)cc1-c1nc2c(CC)n(CCOC)nc2c(=O)[nH]1 | 17.6% |
| COc1cc2nc(=NC(=O)c3cccnc3)n3c(c2cc1OC)NCC3 | 12% |
| CC1=CC[C@@]2(C)CC[C@@](O)(C(C)C)[C@@H]2[C@@H](O)C1 | 1.62% |
| C/C(=C\CCC(C)(C)O)CCO[C@@H]1O[C@H](CO[C@@H]2O[C@@H](C)[C@H](O)[C@@H](O)[C@H]2O)[C@@H](O)[C@H](O)[C@H]1O | -1.72% [at 25.3 µM] |
| CC1(C)C=Cc2c(ccc3c2N=C2C(C)(C)[C@@H]4C[C@]56CCCN5C(=O)[C@@]4(C[C@]23O)NC6=O)O1 | 0.528% [at 25.3 µM] |
| C=C1CC23CC1CCC2C12OC(=O)C(C)(C(O)C(O)C1O)C2C3C(=O)O (stereo not given) | -0.864% [at 38.5 µM] |
| C=CC(C)(O)CCC1C(C)(O)CCC2C(C)(C)CCCC21C (stereo not given) | 8.75% [at 38.5 µM] |
| CC1=CC(=O)CC(C)(C)[C@@]1(O)/C=C/C(C)O[C@@H]1O[C@H](CO)[C@@H](O)[C@H](O)[C@H]1O (stereo not given in full) | 1.2% [at 25.3 µM] |
| C=C(CCO)C(=O)OCC1OCC(OC(=O)C(=C)CCO[C@@H]2O[C@H](COC(=O)C(=C)CCO[C@@H]3O[C@H](CO)[C@@H](O)[C@H](O)[C@H]3O)[C@@H](O)[C@H](O)[C@H]2O)C(O)C1O (stereo not given in full) | -6.13% [at 25.3 µM] |
